Laboratory results as given in PubChem BioAssay AID485290 (National Center for Advancing Translational Sciences (NCATS), 2010).
“And” between values parts separate entries of the source, which are not always exact repeats. Identical values can stand only once. The whole screen tested about 350,000 compounds, of which about 990 (0.28%) were called active. About 2% were inconclusive and are not listed. Calls follow the shape of the dose curve; as a rule, active = well fitted inhibition curve with a large enough effect; inconclusive = small, poorly fitted or top-dose-only effect; inactive = no such curve, though single readings can be large or run the other way. Many of the other results were omitted from the sample, so actives are more common in it than they were. Some compounds were tested as several samples or in several runs, with calls that do not always agree.

Each compound was assayed against Tyrosyl-DNA phosphodiesterase 1 (Homo sapiens) (UniProt Q9NUW8) (assay: qHTS Assay for Inhibitors of Tyrosyl-DNA Phosphodiesterase (TDP1)). Conditions: recombinant TDP1, AlphaScreen DNA substrate cleavage; series mostly up to 130 µM; activity change, negative = inhibition: at the top concentration.
Source text: NIH Molecular Libraries Probe Production Network [MLPCN]
NIH Chemical Genomics Center [NCGC]
Assay Provider: Yves Pommier and Christophe Marchand, National Cancer Institute
Assay Title: qHTS Assay for Inhibitors of Tyrosyl-DNA Phosphodiesterase (TDP1); also: nearly all actives have a fitted effect of over 40% in size
Human tyrosyl-DNA phosphodiesterase I (Tdp1) is a rational anticancer target because this enzyme is involved in the repair of DNA lesions created by the trapping of human DNA topoisomerase I (Top1) following treatment by anticancer agents such as camptothecins. Recombinant Tdp1 was expressed and purified from E. coli in the laboratory (Anthony et al, Nucleic Acids Research, 2007, Vol. 35, 4474-4484). A Tdp1 DNA substrate bearing a 5' biotin and a 3' phospho-tyrosine was obtained by custom synthesis. This oligonucleotidic DNA substrate was subsequently coupled to a fluorescein isothiocyanate (FITC) group via the free amino group present on the phospho-tyrosine. Tdp1 was screened against the NCGC small molecule library using the AlphaScreen (AS) detection method in which a streptavidin donor AS bead is bound at the 5' end and an anti-FITC AS acceptor bead is bound at the 3' end of the DNA oligonucleotidic substrate. In the presence of Tdp1, the enzyme cleaves the tyrosine-FITC group, leaving a 3' end phosphate on the DNA substrate. This cleavage reaction results in a loss of signal in AS.
[1] 3 ul of buffer is dispensed in columns 3 & 4 as negative control (no enzyme and maximum signal),
[2] 3 ul of enzyme (1 nM final) is dispensed in columns 1,2, 5-48,
[3] 1 ul of substrate (15 nM final) is dispensed throughout the plate,
[4] 1 ul of AS donor/acceptor bead mix (10 ug/ml final) is dispensed throughout the plate
3 ul of Tdp1 enzyme is dispensed to 1536-well Kalypsys black solid bottom plates. Compounds and controls (23 nl) are transferred via Kalypsys Pin Tool. The plates are incubated for 15 min at room temperature, and then 1 ul of substrate is added to start the reaction. After 5 min incubation at room temperature, 1 ul of AS donor/acceptor bead mix is added and the plates are further incubated for 10 min at room temperature. The detection is then performed on a PerkinElmer Envision reader.
% is scaled to controls: 0 for no effect and ±100 for the full control effect; potency is read from the fitted curve at half-maximal effect.

Sequence of Tyrosyl-DNA phosphodiesterase 1 (Homo sapiens) (Q9NUW8 whole entry, looked up): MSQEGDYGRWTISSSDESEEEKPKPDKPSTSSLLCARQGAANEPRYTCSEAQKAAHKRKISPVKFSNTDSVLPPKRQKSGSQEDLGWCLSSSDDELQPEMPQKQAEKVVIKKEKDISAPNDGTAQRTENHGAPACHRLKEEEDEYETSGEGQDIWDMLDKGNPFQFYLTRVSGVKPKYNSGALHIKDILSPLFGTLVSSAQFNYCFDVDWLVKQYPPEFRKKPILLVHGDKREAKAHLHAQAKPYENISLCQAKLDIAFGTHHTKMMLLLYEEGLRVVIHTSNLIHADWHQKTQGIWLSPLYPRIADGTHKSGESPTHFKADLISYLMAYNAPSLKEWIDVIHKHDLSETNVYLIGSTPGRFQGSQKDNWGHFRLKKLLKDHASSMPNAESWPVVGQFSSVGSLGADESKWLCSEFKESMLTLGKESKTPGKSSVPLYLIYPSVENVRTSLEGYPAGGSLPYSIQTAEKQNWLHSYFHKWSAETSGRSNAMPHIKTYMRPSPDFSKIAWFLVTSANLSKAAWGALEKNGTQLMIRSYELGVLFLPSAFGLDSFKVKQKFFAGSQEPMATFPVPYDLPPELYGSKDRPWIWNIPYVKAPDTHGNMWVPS

Compound | Potency | activity change, negative = inhibition
CN1[C@H]2CC(OC(=O)[C@@H](CO)c3ccccc3)C[C@H]1[C@H]1O[C@H]12 (stereo not given in full) |  | 5.13% [at 21 µM] (inactive)
CCN(CC)c1nc(C)cc(OP(=S)(OC)OC)n1 |  | 8.2% (inactive)
CC(CCC(=O)O)C1CCC2C3C(O)C[C@@H]4CC(O)CC[C@@]4(C)C3CC[C@@]12C (stereo not given in full) | inactive | 
CC(=O)CC(C)C |  | 15.5% (inactive)
C=CC#N |  | -7.61% (inactive)
O=C(O)c1cc[c]([Sb](=[O])([OH])[OH])cc1[N+](=O)[O-] | 1.58 µM (active) | 
CCCCCCCCCCCCN=C(N)N |  | 0.984% (inactive)
CC(C)(O/N=C(\C(=O)N[C@@H]1C(=O)N2C(C(=O)[O-])=C(C[n+]3ccccc3)CS[C@@H]12)c1csc(N)n1)C(=O)O | 12.6 µM (active) | 
Cc1cccc2c3c(ccc12)C1=C(C(=O)C3=O)C(C)CO1 (stereo not given) |  | 22.4% (inactive)
C[C@@H]1C[C@H]2CC[C@H](O2)[C@H](C)C(=O)O[C@@H](C)C[C@@H]2CC[C@@H](O2)[C@@H](C)C(=O)O[C@H](C)C[C@H]2CC[C@H](O2)[C@H](C)C(=O)O[C@@H](C)C[C@@H]2CC[C@@H](O2)[C@@H](C)C(=O)O1 |  | 8.2% (inactive)
CCC(CCC(C)C1CCC2C3CC=C4CC(O)CC[C@@]4(C)C3CC[C@@]12C)C(C)C (stereo not given in full) |  | 5.38% (inactive)
Nc1ccc(-c2ccc(N)c(N)c2)cc1N |  | 19.3% (inactive)
O=NO | inactive | 
CN(C)C[C@H]1CCCC[C@]1(O)c1cccc(O)c1 |  | -0.328% (inactive)
CC(=O)[O][Sn]([c]1ccccc1)([c]1ccccc1)[c]1ccccc1 |  | 6.23% (inactive)
CCCCC/C=C\C/C=C\C/C=C\CCCCCCC(=O)NCCO | inactive | 
O=C1CCc2cccc3c2N1CC3 |  | 4.92% (inactive)
CC(C)Nc1nc(Cl)nc(NC(C)C)n1 | inactive and 28.2 µM (active) | 
S=P(c1ccccc1)(c1ccccc1)c1c(-c2ccccc2)[nH]c2ccccc12 |  | 1.74% (inactive)
CCCCC/C=C\C/C=C\C/C=C\C/C=C\CCCCCC(=O)NCCO | inactive and 39.8 µM (active) | 
